KCNH2 3.1 block: KCNH2 3.1 (human) potassium channel inhibition | U2OS KCNH2 3.1, thallium flux FluxOr; stronger effect = lower value | activity change, % (tested at about 1.8 µM) | 340,000 tested, 0.95% active;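 active = maximum activity change below -70%; inconclusive = maximum activity change from -70% to -50%; inactive = maximum activity change above -50%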;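 note: thallium influx rate constant from kinetic fluorescence after stimulation buffer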
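Virally transduced U2OS (3.1 isoform, 4 h infection in dark at RT) → overnight 37 C → FluxOr + Red40 in HBSS/HEPES, 45 min → stimulation buffer, 2 min kinetic read → rate constant vs DMSO controls.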
KCNH2 WT inh: blocks the wildtype human KCNH2 potassium channel; Q12809; U2OS, BacMam KCNH2, thallium flux FluxOr; stronger effect = lower value; activity change, % at 1.84 µM; 340,000 tested, 0.37% active; AID 720551;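 active = maximum activity change below -70%; inconclusive = maximum activity change between -70% and -50%; inactive = maximum activity change above -50%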
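U2OS cells were transduced with wild-type KCNH2 virus (2.03 x 10^8 / mL) for 4 h at room temperature, then cultured overnight at 37 C. Thallium flux was read with FluxOr dye. Rate constants were normalized to DMSO controls.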
CtBP-E1A blk: inhibitors of CtBP/E1A interaction. activity change, % (concentration not given with the values). AID 651724. 340,000 tested, 0.49% active. AlphaScreen GST-E1A/His-CtBP binding, 1536-well; stronger effect = lower value
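GST-E1A and His-tagged CtBP (125 nM each as 5X stock) were preincubated with pin-transferred compound for 2 h at 37 °C in the dark, then glutathione donor and nickel acceptor beads were added for 1 h before AlphaScreen reading.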
KDM4E inh: JMJD2E (human) inhibition. B2RXH2. JMJD2E catalytic domain, FDH-coupled NADH fluorescence (FDH is formaldehyde dehydrogenase). Potency, µM (titrated, usually from 57.1 µM), without a hit: at the top dose activity change, negative = inhibition, hits mostly inhibitors. 230,000 tested, 1.6% active. AID 2147; active = well fitted inhibition curve with a large enough effect, not every such curve was filed as active; inconclusive = small, poorly fitted or top-dose-only effect, or another doubt; inactive = no such curve, though single readings can be large or run the other way;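 note: potency is the fitted concentration of half-maximal effect; 0% = wells with enzyme and -100% = buffer wells without enzyme; nearly all actives have a fitted effect of over 50% in size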
Target sequence (B2RXH2 1-337 limits assumed): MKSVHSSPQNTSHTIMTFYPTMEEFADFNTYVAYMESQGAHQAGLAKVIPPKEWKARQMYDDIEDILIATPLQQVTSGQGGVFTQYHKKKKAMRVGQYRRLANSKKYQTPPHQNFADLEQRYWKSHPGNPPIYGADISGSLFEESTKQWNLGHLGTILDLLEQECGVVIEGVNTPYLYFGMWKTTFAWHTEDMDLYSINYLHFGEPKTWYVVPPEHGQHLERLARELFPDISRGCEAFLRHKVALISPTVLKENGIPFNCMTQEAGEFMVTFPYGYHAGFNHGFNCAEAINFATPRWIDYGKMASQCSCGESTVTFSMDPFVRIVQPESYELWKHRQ
Six1-Eya2 blk: Six1/Eya2 interaction inhibition; Q15475+O00167; AlphaScreen GST-Six1/His-Eya2 binding, biochemical; stronger effect = lower value; activity change, % (no concentration beside the values); 360,000 tested, 0.56% active; AID 651725
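Homogeneous AlphaScreen proximity assay pairing GST-Six1 with His-tagged Eya2 (added as 5X mix: 250 nM and 500 nM) in 50 mM Tris pH 8.0, 300 mM NaCl, 1 mM TCEP. Glutathione donor and nickel acceptor beads; 1 h, 37 °C, dark.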
* = called active by the depositor; ? = inconclusive; / = no result given. Rows were chosen to be rich in hits. Some 2% of all compounds tested hit in one or more screens of this group. Cut-off read from the data, not from the text of the source, unless noted: active = activity change below about -65%; inconclusive = mostly about -30% to -63%; inactive = weaker than that. Unless noted, % is set by controls: 0 for no effect and ±100 for the full control effect.

SMILES | KCNH2 3.1 block | KCNH2 WT inh | CtBP-E1A blk | KDM4E inh | Six1-Eya2 blk
CN1C(C(=O)NCc2ccc(OC(F)(F)F)cc2)CC2Cn3c(nc4ccccc43)C21 (stereo not given) | -18 | 9 | 6 | -5% | 2
COc1ccccc1N1CCN(Cc2ccc(O)c3ncccc23)CC1 | 19 | 9 | -90* | 1% | -91*
COCc1c(C(=O)N/N=C/c2c[nH]c3ccccc23)nnn1-c1nonc1N | -8 | 9 | 19 | / | 0
O=C(c1ccc(=O)n(Cc2ccc(Cl)c(Cl)c2)c1)N1CCOCC1 | 1 | 1 | 12 | 1% | 7
O=C(Nc1ccc(-c2nc3ncccc3o2)cc1)c1ccco1 | -81* | 1 | -20 | ? | -7
COc1ccc(CN(C)C(C)C(=O)Nc2ccc([N+](=O)[O-])cc2Cl)cc1OC (stereo not given) | -85* | 0 | -1 | -4% | -1
CCOC(=O)C1=C(C)N=c2s/c(=C/c3cccc([N+](=O)[O-])c3O)c(=O)n2C1c1cc(OC)c(OC)c(OC)c1 (stereo not given) | 6 | -1 | -80* | / | -70*
CC/C(=N\Nc1ccc([N+](=O)[O-])cc1[N+](=O)[O-])c1ccc(O)cc1 | 1 | 14 | / | / | -29
O=C(CNC(=O)c1ccncc1)N/N=C/c1ccc(Br)cc1 | -109* | 11 | / | 10% | 10
CC1=C/C(=N\Nc2ccccc2[N+](=O)[O-])CC(C)(C)C1 | / | 10 | -68* | 0% | -69*
CCC(=O)Nc1nonc1-c1nc2ccccc2n1Cc1ccccc1 | -7 | 9 | -13 | ? | 12
CCOc1ccc(C(=O)/C=C/Nc2ccc(S(=O)(=O)Nc3onc(C)c3C)cc2)cc1 | -18 | -3 | -25 | 1% | -26
O=c1c2cc(-c3ccccc3)sc2nc2n1CCC2 | / | / | / | 35µM* | /
O=C(NNc1c2ccccc2nc2ccccc12)c1ccc(O)cc1O | -3 | -5 | -84* | ? | -84*
COc1ccc(N2CCCCn3c2nc2c3c(=O)[nH]c(=O)n2C)cc1 | -2 | -3 | -6 | -8% | 3
Cc1ccc(NC(=S)NNC(=O)c2nn(C)cc2Cl)cc1 | 12 | 10 | -28 | 20µM* | -18
COc1ccc(CCNC(=O)C(=O)NCC2CCCN2S(=O)(=O)c2ccccc2)cc1 (stereo not given) | -9 | 11 | 0 | / | -1
CC(C)C(NS(=O)(=O)c1ccccc1F)C(=O)N1CCc2ccccc2C1 (stereo not given) | -11 | -8 | 9 | / | -4
C=CCOc1ccccc1CN1CCC(Cc2ccccc2)CC1 | -87* | 39 | -1 | / | -4
CCOC(=O)c1nnn(CC(=O)N2N=C(c3ccc(Cl)cc3)CC2c2ccccc2)c1C(=O)OCC (stereo not given) | -71* | -12 | 11 | ? | 2
O=C(c1ccc(F)cc1F)N1CCN(S(=O)(=O)c2ccc3c(c2)OCCO3)CC1 | -5 | 3 | 9 | / | -1
CCC(=O)Nc1cccc(-c2nnc(SCC(=O)NCc3ccco3)n2C)c1 | 3 | 0 | -13 | 1% | -13
COc1ccc(C(=O)C(C)C(C)=O)c(OCc2ccccc2)c1OC (stereo not given) | -4 | -1 | -10 | / | 14
CC(=O)NC(c1ccc(C)cc1)c1cc(Cl)c2cccnc2c1O (stereo not given) | 1 | 4 | -74* | / | ?
Cc1nc2sc(-c3ccccc3)cc2c(=O)n1N | -13 | 3 | -18 | ? | 1
SMILES | KCNH2 3.1 block | KCNH2 WT inh | CtBP-E1A blk | KDM4E inh | Six1-Eya2 blk
COc1ccc(CNC(=O)c2noc(C(C)C)c2[N+](=O)[O-])cc1 | 6 | 15 | -2 | -2% | 10
CCCN1CCC(N2CCN(c3ccc([N+](=O)[O-])cc3)CC2)CC1 | -79* | -42 | / | / | -7
CCN1C[C@@H]2[C@@H]3C(=O)N(C)C(=O)[C@@H]3[C@](CC)(C1=O)N2C(=O)c1ccc(F)cc1 | -7 | -4 | 7 | / | -1
OC(CN1CCCCC1)Cn1c(C(F)(F)F)nc2ccccc21 (stereo not given) | -8 | 9 | 2 | -3% | 3
O=C(NNC(=O)c1cccnc1SCc1cccc([N+](=O)[O-])c1)c1ccc(F)cc1 | 15 | 2 | -3 | 4% | -4
Cc1ccc(-c2nnc(Nc3ccccc3)c3ccccc23)cc1S(=O)(=O)NCC1CCCO1 (stereo not given) | 8 | 4 | -26 | ? | -22
Cc1cc(N2CCOCC2)nc2ccc(NC(=O)C3CCC(C)CC3)cc12 (stereo not given) | -107* | -14 | 0 | ? | 25
CCC(=O)NC(c1ccco1)c1cc(Cl)c2cccnc2c1O (stereo not given) | 7 | 9 | -90* | -24% | -80*
CCOc1ccc(NC(=S)NCc2ccc3[nH]c(C)cc3c2)cc1 | 12 | / | / | -7% | -68*
COc1ccc(CC(=O)Oc2ccc(F)cc2)cc1 | 0 | 19 | 22 | / | 28
CC(=O)c1c(CC(=O)O)[nH]n(-c2nc3ccccc3s2)c1=O | -3 | 2 | 2 | -1% | 0
NS(=O)(=O)c1ccc(CCNCc2ccccc2OCc2ccc(F)cc2)cc1 | -76* | -33 | -9 | / | -15
CCOC(=O)CSc1nn(C)c(=S)s1 | 4 | 19 | 11 | -8% | 5
O=C(c1ccc(F)cc1)C1CCN(Cc2cn[nH]c2-c2ccc(F)cc2)CC1 | -80* | -22 | 3 | 8% | -12
NC(CCc1ccccc1)c1csc(Nc2ccc(C(=O)NCCCO)cn2)n1 (stereo not given) | / | / | -69* | / | ?
COCCNC(=O)c1ccc(-n2c(SCc3cc(F)ccc3F)nc3ccccc3c2=O)cc1 | 3 | 6 | 18 | 5% | 11
S=C1NCN(C2CCCCC2)CN1c1ccccc1 | -96* | -3 | / | 15% | -8
CCO/C([O-])=N/c1sn[n+](C)c1C | 1 | 1 | / | 1% | 4
O=C(N/N=C/c1cc(Br)c(Br)o1)c1ccc2c(c1)OCCO2 | 16 | 8 | -4 | ? | -28
CCn1nnc(NC(=O)C(C)Oc2ccc(Cl)cc2Cl)n1 (stereo not given) | -3 | 2 | -5 | 2% | 2
CC1CCc2sc3ncn4nc(C(=O)NCc5ccco5)nc4c3c2C1 (stereo not given) | -77* | 6 | 4 | -29% | 5
Cc1cc(Cl)c2oc(C(=O)N3CCN(c4ccncc4)CC3)c(C)c2c1 | 3 | -138* | 0 | / | -10
COc1cccc(CC2(CO)CCCN(CC3=Cc4cc(Cl)ccc4OC3)C2)c1 (stereo not given) | -4 | 6 | -1 | -7% | -1
O=C1N2CCSC2=NC1(Nc1ccccn1)C(F)(F)F (stereo not given) | -14 | -3 | 7 | 6% | 1
CCCN(C(=O)Cn1ncc2c(=O)oc3ccccc3c21)c1cccc(C)c1 | 3 | 4 | 3 | -1% | -1
COc1ccc([N+](=O)[O-])cc1NC(=O)CSCc1cc(C)cc(C)c1 | -4 | 5 | -23 | 3% | -10
COc1ccc(CN2CCN(CC(=O)Nc3ccccc3C(=O)NC3CC3)CC2)cc1F | -104* | -93* | -18 | / | -18
OCc1c(OCc2cccc(F)c2)ccc2ccccc12 | -81* | -3 | / | / | 2
